# About 14,000 (4.5%) of roughly 310,000 compounds showed an effect of 50% or more. Effects have a minus sign here. This is one part of a sample in which strong results are shown more often than they occur.
# Target: human ether-à-go-go-related gene (hERG) potassium channel (human, UniProt Q12809)
# Assay: primary screen, population patch clamp on CHO cells stably expressing hERG; higher = less effect of the substance
# 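Further: peak tail current of the secondary pulse compared with the same well before compound.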
# Sequence of human ether-à-go-go-related gene (hERG) potassium channel (Q12809 whole entry, looked up): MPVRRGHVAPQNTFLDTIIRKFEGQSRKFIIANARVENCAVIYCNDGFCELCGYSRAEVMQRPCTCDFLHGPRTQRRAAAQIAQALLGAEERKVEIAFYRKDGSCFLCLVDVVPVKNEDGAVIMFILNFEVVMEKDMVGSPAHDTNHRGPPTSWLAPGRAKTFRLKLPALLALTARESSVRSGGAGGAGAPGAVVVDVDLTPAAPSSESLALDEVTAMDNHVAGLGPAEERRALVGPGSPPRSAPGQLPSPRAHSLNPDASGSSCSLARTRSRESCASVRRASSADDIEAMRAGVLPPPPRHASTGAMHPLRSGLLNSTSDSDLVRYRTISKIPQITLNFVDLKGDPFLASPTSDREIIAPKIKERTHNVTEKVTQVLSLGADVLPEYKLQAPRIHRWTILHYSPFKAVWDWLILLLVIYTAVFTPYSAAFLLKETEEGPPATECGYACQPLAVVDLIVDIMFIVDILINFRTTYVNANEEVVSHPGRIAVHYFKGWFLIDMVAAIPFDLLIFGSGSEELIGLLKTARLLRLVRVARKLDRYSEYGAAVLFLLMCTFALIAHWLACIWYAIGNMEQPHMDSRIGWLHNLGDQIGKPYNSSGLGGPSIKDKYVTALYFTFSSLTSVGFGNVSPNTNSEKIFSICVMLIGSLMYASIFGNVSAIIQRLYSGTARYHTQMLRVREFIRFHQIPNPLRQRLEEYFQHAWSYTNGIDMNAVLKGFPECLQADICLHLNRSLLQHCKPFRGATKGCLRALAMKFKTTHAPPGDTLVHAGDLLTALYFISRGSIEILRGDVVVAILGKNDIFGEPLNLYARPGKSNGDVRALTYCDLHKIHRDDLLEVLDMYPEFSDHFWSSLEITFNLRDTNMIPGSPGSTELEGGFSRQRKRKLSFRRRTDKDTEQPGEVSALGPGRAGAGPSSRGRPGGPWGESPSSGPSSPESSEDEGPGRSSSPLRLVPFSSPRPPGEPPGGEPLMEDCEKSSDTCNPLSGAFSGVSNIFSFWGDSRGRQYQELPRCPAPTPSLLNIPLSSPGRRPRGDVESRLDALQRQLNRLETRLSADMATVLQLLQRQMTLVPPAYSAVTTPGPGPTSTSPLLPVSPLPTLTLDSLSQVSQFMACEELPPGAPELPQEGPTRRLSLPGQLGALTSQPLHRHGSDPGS
row,SMILES,"hERG current change (%, negative = inhibition) at 10uM"
1,Cc1cccc(CN2CCN(Cc3nc4c(s3)CCCC4)CC2CCO)n1 (centres unmarked),-28.6%
2,O=C1OCCN1CCNCc1cn(-c2ccc(F)cc2)nc1-c1ccccc1Cl,-45.2%
3,CCOc1ccc(N(CC(=O)NCc2ccccc2)S(C)(=O)=O)cc1,-10.9%
4,COc1ccccc1CCNC(=O)C(=O)NCCC1CCCCN1S(=O)(=O)c1cccs1 (centres unmarked),-6.92%
5,COc1cccc(/C=C/C(=O)OCC(=O)c2c[nH]c3ccccc23)c1OC,9.29%
6,O=C(c1cc2c(s1)-c1ccccc1OC2)N1CCN(c2ccccc2)CC1,8.08%
7,Cc1[nH]c2ccccc2c1C(c1ccccn1)N1CCC(C(N)=O)CC1 (centres unmarked),-11.4%
8,CC1Sc2ccc(S(=O)(=O)CCC(=O)Nc3ccccc3Cl)cc2NC1=O (centres unmarked),4.08%
9,CCC(C)c1ccccc1NC(=O)CN1CCN(C/C=C/c2ccccc2)CC1 (centres unmarked),-60.4%
10,COc1ccc(OC)c(S(=O)(=O)NCC(c2ccc(F)cc2)N2CCN(C)CC2)c1 (centres unmarked),-33.8%
11,CC(=C/c1ccco1)/C=N/NC(=O)Cc1cccn1C,-6.63%
12,CCCn1c(NCc2cccc(OC)c2OC)nc2ccccc21,-13.9%
13,C=CCN(C(=O)CSc1nc2ccsc2c(=O)n1Cc1ccccn1)c1ccccc1,-19.4%
14,COc1ccc(OCCOCCN2CCc3ccccc3C2)cc1,-69.9%
15,CCc1nnc(NS(=O)(=O)c2ccc(Nc3ccc([N+](=O)[O-])c4nonc34)cc2)s1,46.6%
16,CN(C(=O)c1ccc(C#N)cc1)c1nnc(-c2cnccn2)s1,-8.93%
17,CCCc1sc(N/N=C/c2ccccn2)nc1-c1ccc(Br)cc1,5.39%
18,Cn1c(=O)n(Cc2ccccc2Br)c2ccccc21,-10.3%
19,Cc1ccc(C)c2c1cc(C)c1nnc(SCC(=O)c3cccs3)n12,-61.5%
20,Cc1ccccc1C(=O)N1CCN=C1SCc1ccc([N+](=O)[O-])cc1,-63.6%
21,COc1cccc(N2C(=O)CC(N3CCN(C(=O)c4ccco4)CC3)C2=O)c1 (centres unmarked),9.29%
22,COC(=O)C1=CN(CCCN2CCCC2=O)C=C(C(=O)OC)C1c1ccccc1C(F)(F)F,-57.1%
23,O=C(NC(=S)N1CCN(c2ccc([N+](=O)[O-])cc2)CC1)c1ccc(F)cc1,-58.5%

row,SMILES,"hERG current change (%, negative = inhibition) at 10uM"
1,O=C(Cn1nc(Cc2ccncc2)c2ccccc2c1=O)N1CCN(C(=O)c2ccco2)CC1,-26.7%
2,COc1ccc(Nc2cc(C)nc3c(C)cccc23)cc1OC,-21.3%
3,CCOC(=O)C1(C)/C(=N/Nc2cccc(Cl)c2)C(=O)C(=O)N1c1ccccc1 (centres unmarked),6.3%
4,C=CCN(C(=O)Nc1ccc(Cl)cc1)C1CC(=O)N(c2ccc(OC)cc2)C1=O (centres unmarked),-14.8%
5,O=C(NCCCNC(=O)c1ccc(-c2cccc(Cl)c2)o1)c1cnccn1,-31.8%
6,Cc1ccc(CN2CCN(Cc3ccc4cccc(F)c4n3)CC2CCO)cc1 (centres unmarked),-68.6%
7,C[C@]12CS(=O)(=O)C[C@H]1SC(=S)N2c1ccccc1,-0.916%
8,O=C(Cn1c(SCC(=O)NC2CCCC2)nnc1-c1ccncc1)Nc1ccc2c(c1)OCO2,-11.7%
9,O=C(CCc1ccccc1)Nc1ccc(NC(=O)C2CCCCC2)nc1,7.57%
10,Cc1ccc(-n2c3c(cc(C(=O)O)c2=O)C(=O)CC(C)(C)C3)cc1,19.2%
11,CCCN(CCC)CCCNC(=O)c1cn(CC)c2ccc(S(=O)(=O)N3CCOCC3)cc2c1=O,12.8%
12,Cc1ccc(C(=O)NC(=S)NNS(=O)(=O)c2ccc(C)cc2)cc1,3.32%
13,O=P(O)(CCc1ccccc1)CN1CCCCC1,10.9%
14,COc1cc([N+](=O)[O-])ccc1NC(=O)C[n+]1ccccc1C.[Cl-],11%
15,Cc1noc(C)c1COc1ccc(C(=O)N(C)CCOc2ccccc2)cc1,-26.2%
16,COc1nnc(-c2ccc(C)c(S(N)(=O)=O)c2)c2ccccc12,4.8%
17,COc1cccc(C(=O)N(C)CC(=O)Nc2ccc(F)c(F)c2F)c1,11.4%
18,CCOC(=O)N1CCN(CC(O)COCc2ccccc2)CC1.Cl (centres unmarked),-4.06%
19,COc1cc(-c2cc(C(=O)Nc3ccc(S(N)(=O)=O)cc3)c3ccccc3n2)cc(OC)c1OC,29.2%
20,Cc1ccc(C(=O)NNC(=O)C(C)Oc2ccc3ccccc3c2)o1 (centres unmarked),-13.2%
21,Cc1cccc(COc2ccc(/C=N/NC(=O)c3nnn(-c4nonc4N)c3C)cc2)c1,15.3%
22,Cc1ccc(C)c2[nH]c(=O)c(CCNC(=O)C(C)(C)C)cc12,8.5%
23,COc1ccc(-c2c[n+]3c(n2-c2ccc(C)cc2)CCCCC3)cc1.[Br-],-48.2%

row,SMILES,"hERG current change (%, negative = inhibition) at 10uM"
1,O=C(NCCN1CCOCC1)/C(=C/c1ccc(Cl)cc1)NC(=O)c1ccccc1,-76.5%
2,COc1ccc(CC2(CCc3ccncc3)C(=O)NC(=O)NC2=O)cc1,22.5%
3,CCN(CC#CCC(O)(c1ccccc1)C1CCCC1)C(C)C.Cl (centres unmarked),-18.9%
4,Cc1occc1-c1nnc(SCC(=O)NC2CCCC2)n1-c1ccccc1,-74.8%
5,CCc1cccc2c(C(=S)N3CCCC3)c[nH]c12,8.97%
6,Cc1cccnc1NC(=O)c1cccc(S(=O)(=O)N2CCN(c3ccc(F)cc3)CC2)c1,-35.1%
7,CCc1n[nH]c(=S)n1/N=C/c1c(C)nn(-c2ccccc2)c1Cl,21.4%
8,COc1ccc(OC)c(N2C(=O)NC(=O)/C(=C/c3ccc([N+](=O)[O-])s3)C2=O)c1,12.9%
9,O=C1CN(C(=O)COc2ccc([N+](=O)[O-])cc2Cl)c2ccccc2N1,-61.2%
10,CCNC(=O)CC1C(=O)N(c2cccc(OC)c2)C(=O)N1CCOC (centres unmarked),8.39%
11,Oc1ccc(-c2csc(-c3c[nH]c4ccccc34)n2)c(O)c1,5.01%
12,CCOC(=O)N1CCN(C(=O)C2CCN(S(=O)(=O)c3ccc(Cl)cc3)CC2)CC1,-48.7%
13,CC(C)(C)OC(=O)CNC(=O)c1[nH]cnc1C(=O)Nc1ccc(CNC(=O)OC(C)(C)C)cc1,-0.221%
14,COc1ccc(NC(=O)CN(C)CC(=O)Nc2ccc(Cl)cc2F)cc1,-10.6%
15,O=C(c1ccc2c(=O)n3c(nc2c1)CCCCC3)N1CCN(c2ccc(Cl)cc2)CC1,-48%
16,O=C(NCc1ccncc1)C1CCN(S(=O)(=O)Cc2ccccc2)CC1,-10.4%
17,CS(=O)(=O)c1ccc(-c2nnc(NC(=O)c3cccc(N4C(=O)CCC4=O)c3)o2)cc1,6.65%
18,COc1ccc(N2CCN(C(=O)c3ccc(C)cc3)CC2)c([N+](=O)[O-])c1,-62.9%
19,CC1CCCCN1CCCNC(=O)c1nn(C)c2c1CS(=O)(=O)c1ccccc1-2 (centres unmarked),-8.49%
20,CCN(CC)S(=O)(=O)c1ccc(NC2CCN(Cc3ccccc3)CC2)nc1,-57.9%
21,CN(C)CCNc1ncnc2oc(-c3ccccc3)c(-c3ccccc3)c12,-60.7%
22,COc1ccc(S(=O)(=O)N2CCCN(CC(=O)Nc3ccccc3F)CC2)cc1,-55.7%
23,CCN(CC)CCNC(=O)C(=O)Nc1ccc2c(c1)N(S(=O)(=O)c1cccs1)CCC2,-78.2%

row,SMILES,"hERG current change (%, negative = inhibition) at 10uM"
1,COc1ccc(NC(=O)C2C(=O)N(C)C3(C)CC2c2ccccc2O3)cc1 (centres unmarked),-13.5%
2,Cc1cccc(N(Cc2cc3ccccc3[nH]c2=O)C(=O)c2ccco2)c1C,4.51%
3,O=C(CN1C(=O)NC2(CCCCCC2)C1=O)N1CCN(S(=O)(=O)c2ccc(Cl)cc2)CC1,-23.9%
4,COc1ccc(Cl)cc1NC(=O)C1CCN(S(C)(=O)=O)CC1,3.72%
5,COc1ccccc1NC(=O)Nc1cccc(C(=O)O)c1,17.5%
6,CC1CCN(CC(=O)c2cccc(C(F)(F)F)c2)CC1.O=C(O)C(=O)O,7.63%
7,CCN(CC)CCOc1ccc2nc(N(C)C)sc2c1.Cl,11.1%
8,C#CCNC(=O)C1=C[C@H](c2cn(C(C)=O)c3ccccc23)[C@@H](CCCO)[C@H](OCC)O1,-36.9%
9,Cc1ccc(OCC(=O)NCC(=O)Nc2ccc(F)cc2)c([N+](=O)[O-])n1,-40.3%
10,OC(C#CCN1CCCCC1)(c1ccccc1)c1ccccc1,-24.6%
11,Cc1ccc(CN2CCN(/N=C/c3ccc(C(=O)O)cc3)CC2)cc1,5.6%
12,O=C(CN1C(=O)NC2(CCCCCC2)C1=O)NCCc1ccc(F)cc1,-13%
13,Cc1c(N=Cc2c(O)n(CCc3ccc(F)cc3)c(=O)[nH]c2=O)c(=O)n(-c2ccccc2)n1C,-61.9%
14,Cn1c(SCC#N)nnc1-c1ccc2c(c1)OCO2,16.9%
15,O=C(ONC1=NCCCCC1)c1ccc([N+](=O)[O-])cc1,-5.87%
16,Cc1ccc(OCC(=O)Nc2ccc(S(=O)(=O)N3CCCC3)cc2)cc1,15.5%
17,CCCNC(=O)c1cc(S(=O)(=O)N2CCc3ccccc32)cn1C,-0.715%
18,CCOc1cc(C=C2C(=O)NC(=O)NC2=O)ccc1OS(=O)(=O)c1ccccc1,-18%
19,O=C(NCCc1cccc(C(F)(F)F)c1)C1CCC(=O)N(CCc2cccc(F)c2)C1 (centres unmarked),-56.8%
20,CCn1c(SCc2ccc(C(=O)Nc3cc(C)cc(C)c3)cc2)nnc1-c1ccncc1,-59.2%

# Reference: publication PMC4336329 (PLoS ONE, 2015)
